In all, about 190,000 compounds went through this assay and about 570 (0.3%) were called active.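 Rule for the calls: active = z-score above 3 at 5 µM with at least 500 cells counted in the well; inconclusive = wells under 500 cells, flagged as cytotoxic or low count; inactive = the rest.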 This excerpt belongs to a sample that is enriched for actives.

The nature of this test: insulin promoter activators in MIN6 cells, imaging, high-content screening, mouse beta cells (AID 1625).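 For cell count: total cells summed across four imaged fields per well.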 As to conditions: MIN6 insulin promoter-GFP reporter, at 5 µM; cell count: measured here: cytotoxicity, nuclei count; z-score: stronger effect = higher value.
With `Cc1nc(COc2cccc(Cl)c2)sc1C(=O)/C=C/N(C)C`, the cell count came out at 1040 cells and the z-score is 0.55 (inactive).
For `O=C(CNC(=O)c1ccco1)OCC(=O)c1ccccc1` the same measures were 1220 cells and 4.35 (active).
In the case of `COc1ccc(OC)c(S(=O)(=O)NCCC(C)C)c1`, the cell count worked out at 1220 cells and the z-score was -0.95 (inactive).
In the same order, the values of `CCOc1cccc(/C=C/c2ccc3ccccc3n2)c1OC(C)=O` are 1230 cells and -0.46 (inactive).
For `O=C(O)C(c1ccccc1)C1(O)CCCCC1` (stereo unspecified), the cell count turned out to be 1390 cells and the z-score is 0.43 (inactive).
In the case of `COc1ccc(F)cc1S(=O)(=O)N1CCCCC1`, the cell count amounted to 1090 cells and the z-score is 0.19 (inactive).
`COc1ccc(C2C(C(=O)N3CCN(c4ccc(OC)cc4)CC3)c3ccccc3C(=O)N2C)cc1` (stereo unspecified): the cell count amounted to 1330 cells and the z-score was -1.17 (inactive).
In the same order, the values of `Cc1cccc2cc3c(N)c(C(=O)N4CCCc5ccccc54)sc3nc12` are 725 cells and 6.25 (active).
Turning to `Cc1ccc(NC(=S)N2CCCC(c3ccccc3)=N2)cc1`, the cell count was 1540 cells and the z-score is -0.41 (inactive).
Take `Cc1cc(C(=O)N/N=C/c2ccc(N3CCOCC3)cc2)c(C)o1`: the cell count came out at 987 cells and the z-score is 0.32 (inactive).
For `CN1CCN(CCNC(=O)Nc2ccc([N+](=O)[O-])cc2)CC1`, the cell count was 1230 cells and the z-score was 0.23 (inactive).
`COc1ccc(-c2nnn(CC(=O)N(CCO)C(C(=O)NC3CCCC3)c3ccc(F)cc3)n2)cc1` (stereo unspecified): the cell count was determined as 941 cells and the z-score was 3.28 (active).
In the case of `OC(c1ccccc1)C(CN1CCOCC1)c1ccccc1` (stereo unspecified), the cell count is 1160 cells and the z-score is -0.19 (inactive).
Turning to `Fc1ccc(/C=N/Nc2nc(-c3cccnc3)nc3ccccc23)cc1`, the cell count is 1030 cells and the z-score is -0.09 (inactive).
As for `O=C(COC(=O)/C=C/c1ccc2c(c1)OCO2)NC1CCS(=O)(=O)C1` (stereo unspecified), the cell count worked out at 933 cells and the z-score is -0.06 (inactive).
For the compound `CN(C)S(=O)(=O)c1cccc(-c2nn(-c3ccccc3)cc2/C=C2\SC(=S)N(CC(=O)O)C2=O)c1`, the cell count came to 1060 cells and the z-score was -0.06 (inactive).
For `O=C(Nc1ccccc1)O/N=C1/CCCc2occc21` the same measures were 985 cells and -0.24 (inactive).
`CC(C)CCN1CCN(C/C=C/c2ccco2)CC1CCO` (stereo unspecified): the cell count is 1410 cells and the z-score was 1.56 (inactive).
As to `NS(=O)(=O)c1cccc(NC(=O)CSc2nc3ccccc3n2-c2ccccc2)c1`, the cell count was 1570 cells and the z-score was -0.28 (inactive).
For `O=S(=O)([N-]c1nc2ccccc2nc1-[n+]1ccc(Cc2ccccc2)cc1)c1ccc(Br)s1` the same measures were 1020 cells and -0.15 (inactive).
`O=C(Cc1cccs1)Nc1nnc(C2CC2)s1`: the cell count turned out to be 1650 cells and the z-score was 1.57 (inactive).
As to `CCN(CC)c1ccc(C(=O)N/N=C/c2ccc(N3CCOCC3)cc2)cc1`, the cell count amounted to 1830 cells and the z-score was 3.38 (active).
`O=C(CSc1nc2ccccc2s1)Nc1ccc(C(=O)O)cc1`: the cell count turned out to be 1290 cells and the z-score is 0.75 (inactive).
Regarding `CSc1nc(-c2ccco2)nn1C(=O)c1ccccc1Cl`, the cell count is 983 cells and the z-score was -0.05 (inactive).
As for `CCCCCOC(=O)C1=C(C)Nc2nnnn2C1c1ccc(OC)c(OC)c1OC` (stereo unspecified), the cell count amounted to 1410 cells and the z-score is 3.26 (active).
As to `COc1ccccc1CNC(=O)CCn1c(=O)sc2ccccc21`, the cell count came out at 1300 cells and the z-score was -0.13 (inactive).
`N#C/C(=C\N1CCOCC1)S(=O)(=O)c1ccc(Cl)cc1`: the cell count turned out to be 930 cells and the z-score was -0.15 (inactive).
In the same order, the values of `CCc1cc(C(=O)OC)c(NC(=O)CC2Sc3ccc(C(F)(F)F)cc3NC2=O)s1` (stereo unspecified) are 1330 cells and 3.33 (active).
With `CCOc1c(Nc2cccc(Cl)c2)c(=O)c1=O`, the cell count stood at 1030 cells and the z-score was 0.15 (inactive).
Regarding `COCCNC(=O)c1onc(CSc2cccc(C)c2)c1C(=O)O`, the cell count is 1620 cells and the z-score is 3.82 (active).
As for `CSc1ccc(CN2C(=O)NC3(CCCCCC3)C2=O)cc1`, the cell count stood at 1210 cells and the z-score was -0.36 (inactive).
`CC(C)N1CCC(NC(=O)Nc2ccccc2)CC1`: the cell count came to 1410 cells and the z-score was -0.24 (inactive).
Consider `CC1=NNC(=O)C1CC(=O)N/N=C/c1ccncc1` (stereo unspecified), for which the cell count was found to be 1010 cells and the z-score is 1.19 (inactive).
As to `CCc1ccc(S(=O)(=O)Nc2ccc(C)c(NS(C)(=O)=O)c2)cc1`, the cell count stood at 1030 cells and the z-score was 0.6 (inactive).
On to `O=C(NNC(=S)NC(=O)c1cn(-c2ccccc2)nc1-c1ccccc1)c1ccncc1`, for which the cell count was found to be 1140 cells and the z-score is -0.61 (inactive).
Consider `COc1ccc(NC(=O)CCN2C(=O)/C(=C/c3ccc4c(c3)OCO4)SC2=S)cc1`, for which the cell count was determined as 965 cells and the z-score was -0.34 (inactive).
In the case of `Cc1cccc(-n2c(C)cc(/C=N/NC(N)=S)c2C)c1`, the cell count was found to be 1370 cells and the z-score is 0.39 (inactive).
In the case of `CC(=O)Nc1ccc(NC(=O)COc2ccc(S(=O)(=O)NC(C)c3ccccc3)cc2)cc1` (stereo unspecified), the cell count was determined as 1520 cells and the z-score is -0.4 (inactive).
As for `CCOC(=O)CN(C(=O)COc1nc(-c2ccccc2)cc(C)c1C#N)c1ccc(F)cc1`, the cell count came to 1080 cells and the z-score is -0.04 (inactive).
For `CCCCSc1nnc2c(n1)OC=Nc1ccccc1-2` the same measures were 1140 cells and -0.42 (inactive).
Consider `O=C(COC(=O)CNC(=O)c1ccco1)Nc1ccc(F)cc1`, for which the cell count worked out at 1320 cells and the z-score is -0.26 (inactive).
For `Cc1nn(-c2ccccc2)c(C)c1NC(=O)COc1ccc(Cl)cc1Cl` the same measures were 1470 cells and 1.23 (inactive).
For `CC(C)c1nc(SCC(=O)NC(=O)NC(C)(C)C)n[nH]1`, the cell count was 976 cells and the z-score was -0.03 (inactive).
In the same order, the values of `O=C1CCCCC1C(=O)c1ccccc1` (stereo unspecified) are 991 cells and -0.12 (inactive).
Consider `O=c1c2cc(-c3ccccc3)sc2nc2n1N=C(c1cccs1)CS2`, for which the cell count stood at 940 cells and the z-score was 0.28 (inactive).
In the case of `CN(c1ccccc1)c1ccc(/C=c2\s/c(=C(/C#N)C(=O)C(C)(C)C)n(Cc3ccco3)c2=O)cc1`, the cell count came out at 1460 cells and the z-score was 12.8 (active).
In the same order, the values of `CCCS(=O)(=O)C(=C1Nc2ccccc2N1)S(=O)(=O)CCC` are 1240 cells and 0.09 (inactive).
With `S=C(NCCc1ccccc1)N1CCn2cccc2C1c1ccncc1` (stereo unspecified), the cell count worked out at 1320 cells and the z-score was 0.43 (inactive).
Turning to `O=C(CCCN1C(=O)/C(=C/c2ccccc2)SC1=S)Nc1ccc(O)cc1`, the cell count was found to be 1550 cells and the z-score is -0.31 (inactive).
For the compound `Cc1ccc(C(=O)N/C(=C\c2ccco2)C(=O)N2CCSCC2)cc1C`, the cell count was 1360 cells and the z-score was -0.32 (inactive).
In the same order, the values of `C=CCC(Nc1ccccc1)c1cccc(OC)c1OC` (stereo unspecified) are 1080 cells and -0.62 (inactive).
Consider `CC(=O)c1ccc(-c2ccc(Cn3c(C)nc4cc(N)c(C)nc43)cc2)cc1`, for which the cell count turned out to be 1520 cells and the z-score was 0.28 (inactive).
For `O=C1CN(C(=O)COC(=O)c2cnc(Cl)c(Cl)c2)c2ccccc2N1`, the cell count turned out to be 1340 cells and the z-score is 0.22 (inactive).
For `O=C(Nc1nnc(Cc2ccccc2)s1)c1cnccn1` the same measures were 1430 cells and 0.26 (inactive).
For the compound `O=c1c(-c2ccc(Cl)cc2)[n+]([O-])c2ccccc2n1OCc1nc2ccccc2[nH]1`, the cell count stood at 1200 cells and the z-score was -1.15 (inactive).
`CC1Cc2ccccc2N1S(=O)(=O)c1ccc(Cl)nc1` (stereo unspecified): the cell count stood at 1130 cells and the z-score is 0.1 (inactive).
On to `CCOCCCN(C(=O)Cn1nnc(-c2ccc(OC)c(OC)c2)n1)C(CC)C(=O)NC1CCCC1` (stereo unspecified), for which the cell count was 1200 cells and the z-score was 1.26 (inactive).
`CC(=O)N(OCc1ccc(OC(C)C)c(Cl)c1)C(C)=O`: the cell count was determined as 1050 cells and the z-score is -0.14 (inactive).
In the same order, the values of `O=C1CC(c2ccccc2)CC(O)=C1C=NCCN1CCOCC1` (stereo unspecified) are 1300 cells and -0.21 (inactive).
In the same order, the values of `COC(=O)c1cc(C)sc1NC(=O)CC1Nc2ccccc2NC1=O` (stereo unspecified) are 1110 cells and 2.17 (inactive).
For the compound `O=[N+]([O-])c1ccccc1NCc1ccccc1Cl`, the cell count stood at 1120 cells and the z-score is 0.76 (inactive).
For `Cc1ccc(CNC(=O)C2CC(=O)N(C3CCCCCCC3)C2)cc1` (stereo unspecified), the cell count came to 1550 cells and the z-score was -0.31 (inactive).
Take `O=c1c([N+](=O)[O-])cccn1Cc1ccc(F)cc1Cl`: the cell count was 1280 cells and the z-score was 3.36 (active).
Turning to `CCOc1ccc(NS(=O)(=O)c2cc(C)c(C)cc2C)cc1`, the cell count was determined as 1460 cells and the z-score was 0.61 (inactive).
For `COC(=O)c1sccc1NC(=O)c1csc2c1CCCC2`, the cell count was found to be 1260 cells and the z-score is -0.75 (inactive).
Consider `CCOc1ccc(OCC)c(-c2c(=O)n(OCc3ccc(Cl)cc3)c3ccccc3[n+]2[O-])c1`, for which the cell count was determined as 1410 cells and the z-score was 3.34 (active).
For `Cc1occc1C(=O)N1CCCc2ccccc21` the same measures were 1220 cells and 0.1 (inactive).
As for `CN1CCNC(=O)C1CC(=O)NCCC1=CCCCC1` (stereo unspecified), the cell count was 1390 cells and the z-score is 3.77 (active).
In the case of `Cn1nc(C(C)(C)C)c([N+](=O)[O-])c1C(N)=O`, the cell count was 1080 cells and the z-score was -0.1 (inactive).
For the compound `CCOC(=O)CSc1nc2c(sc(=S)n2CCc2ccccc2)c(=O)n1Cc1ccco1`, the cell count turned out to be 1440 cells and the z-score was -0.59 (inactive).
In the case of `N/C(=N/O)c1cccn1Cc1ccccc1[N+](=O)[O-]`, the cell count came out at 1470 cells and the z-score is 0.02 (inactive).
In the case of `Cc1ccccc1Cn1c2ccccc2c2cnn(CC(=O)NCc3ccco3)c(=O)c21`, the cell count stood at 1130 cells and the z-score is -0.15 (inactive).
For the compound `COc1ccccc1N1CCN(C(=O)CSc2ncnc3c2cnn3-c2ccc(C)c(C)c2)CC1`, the cell count came to 959 cells and the z-score is -0.23 (inactive).
For the compound `COc1cc2c(C(=O)N3CCN(C)CC3)c(CSc3ccccc3)n(C)c2cc1Br`, the cell count was 1290 cells and the z-score is -0.8 (inactive).
As to `CCOc1ccc(NC(=S)N2CCCCCC2)cc1`, the cell count amounted to 1240 cells and the z-score is -0.11 (inactive).
For `Clc1ccc2nc(-c3ccccc3)nc(C(Cl)Cl)c2c1`, the cell count came to 892 cells and the z-score is -0.12 (inactive).
Consider `COc1ccc(Cc2nnc(NC(=O)Cc3cccs3)s2)cc1`, for which the cell count was found to be 1270 cells and the z-score is 3.48 (active).
Consider `Cc1nc2c(c(=O)n1Cc1ccco1)c1nc3ccccc3nc1n2Cc1ccccc1`, for which the cell count is 1260 cells and the z-score is -1.6 (inactive).
For `CCOC(=O)c1ccc(S(=O)(=O)N(CCO)Cc2cc3cc(OC)c(OC)cc3[nH]c2=O)cc1`, the cell count turned out to be 1080 cells and the z-score was -0.14 (inactive).
`CCN(CC)CCNCC(=O)Nc1ccc(Oc2ccccc2)cc1`: the cell count was 919 cells and the z-score was -0.39 (inactive).
For the compound `Cc1cccc(N(C)C(=O)c2cc3c(=O)[nH]c4ccc(C)cc4c3s2)c1`, the cell count turned out to be 642 cells and the z-score was -0.64 (inactive).
As for `COc1ccc([N+](=O)[O-])cc1N(CC(O)CN(CC(C)C)CC(C)C)S(=O)(=O)c1ccc(C)cc1` (stereo unspecified), the cell count came out at 984 cells and the z-score was 0.3 (inactive).
In the same order, the values of `CCOc1cccc(SCc2noc(C(=O)NC(C)C)c2C(=O)O)c1` are 1590 cells and -0.64 (inactive).
Consider `N#CCCCn1c(O)c(N=NC(=O)C(O)c2ccccc2)c2ccccc21` (stereo unspecified), for which the cell count stood at 1150 cells and the z-score is 0.15 (inactive).
As for `O=C(NN1C(=O)C2C(C1=O)C1C=CC2C12CC2)c1ccccc1Cl` (stereo unspecified), the cell count is 1130 cells and the z-score was -0.03 (inactive).
On to `Cc1cc(C)nc(N2CCC(C(=O)Nc3ccc4c(c3)OCCO4)CC2)n1`, for which the cell count turned out to be 1130 cells and the z-score is 3.37 (active).
In the case of `Cc1ccc(OCC(=O)c2cc(C)n(Cc3ccco3)c2C)c([N+](=O)[O-])n1`, the cell count was 717 cells and the z-score is 0.32 (inactive).
`Nc1nnc(SCn2nnc3ccccc3c2=O)s1`: the cell count is 1620 cells and the z-score is 0.07 (inactive).

The values above are taken from PubChem BioAssay AID1625 (Sanford-Burnham Center for Chemical Genomics, 2009).
